From PubChem BioAssay (NCI)
This is part of a sample that, as a whole, favours compounds with a hit. Of some 83,000 tested, about 20% had one in any assay.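 Percent growth is the endpoint: 0 to 100 indicates growth inhibition (40 means 60% inhibition), 0 means no net growth, and negative values indicate cell death.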 The source made the active and inactive calls. Rule for the calls: active = growth percent below 10; inactive = the rest.

test system: UO-31 renal; assay: NCI-60 one-dose screen, 48 h (100 = growth as untreated, 0 = no growth, -100 = all killed); settings: 10 µM unless noted

SMILES	growth
Brc1c2c(c(Br)c3ccccc13)CCCC2	95.2% (inactive)
CC1(C)CC2=C3C=C[C@@H]4[C@@]5(C)CCC(=O)C(C)(C)[C@@H]5CC[C@@]4(C)[C@]3(C)CC[C@@]2(C(=O)O)CC1=O	44.4% (inactive)
O=S(=O)(NCCNc1nccc(-c2c(-c3cccc(F)c3)nc3occn23)n1)c1ccc(Br)cc1	64% (inactive)
COc1ccc(-c2cc(-c3ccc(Cl)cc3)c(C#N)c(=O)n2CCCCC(=O)Nc2ccccc2N)cc1	33.4% (inactive)
COc1ccc2c3c([nH]c2c1)C(=O)c1nc(C)ccc1C3=O	39.6% (inactive)
Cc1c(-n2nnc(-c3nc4ccccc4s3)c2N)c(=O)n(-c2ccccc2)n1C	73.9% (inactive)
COc1ccc(/C=C2\COc3ccc(O)c(O)c3C2=O)cc1	-86.3% (active)
O=C1c2cccnc2C(=O)c2c1c(C(=O)NCCCN1CCCCC1)c1ccccn21	-34.5% (active)
Cc1ccc(CNc2ccc(Cl)cc2NCc2ccc(C)c(O)c2)cc1O	11.9% (inactive)
Cc1ccc(Sc2nnc(/N=C3\C(=O)Nc4ccccc43)s2)cc1	90.5% (inactive)
O=C(Cn1cc(CN2CCCCCC2)nn1)Nc1ccc2c(ccn2Cc2ccccc2)c1	54.4% (inactive)
Cc1noc(C)c1C(=O)OCc1coc2ccccc2c1=O	48.7% (inactive)
S=C1CCSC(=S)N1CCCN1C(=S)CCSC1=S	45.1% (inactive)
Oc1ccc(CCn2c(O)c(/C=C3\CN=c4ccccc4=N3)sc2=S)cc1	28.9% (inactive)
COc1ccc(-c2nnc3n(C)c(=O)c4ccccc4n23)cc1N	44.3% (inactive)
Cn1cccc1C(=O)C1C(c2cccc([N+](=O)[O-])c2)C2C3CCCCC3CN2C12C(=O)Nc1ccc(Cl)cc12 (configuration not stated)	45.5% (inactive)
CCOC(=O)C#Cc1c(C(=O)OCC)nnn1[C@@H]1O[C@H](CO)[C@H]2OC3(CCCCC3)O[C@H]21	5.58% (active)
O=[N+]([O-])c1ccc(N/N=C(/C(=N/Nc2ccc([N+](=O)[O-])cc2)c2ccccc2)c2ccccc2)cc1	51.8% (inactive)
N#Cc1c(-c2ccccc2)cc(-c2ccccc2)n(CCCCCC(=O)Nc2ccccc2N)c1=O	34.4% (inactive)
CC1(c2ccccc2O)NN=C(/N=C/c2cccc([N+](=O)[O-])c2)N1C(Cc1c[nH]c2ccccc12)C(=O)O (configuration not stated)	70.8% (inactive)
O=C(OCc1ccc2c(Cl)cc(Cl)c(O)c2n1)n1cncn1	15.2% (inactive)
Clc1ccc(CNc2c3ccccc3nc3ccccc23)cc1	27% (inactive)
CCSc1nc(NC)c2cc(-c3ccc(C(F)(F)F)cc3)ccc2n1	92.2% (inactive)
CCCCCCCCCCCCCCCCCCOc1ccccc1CC(=O)OCC[N+]1(C)CCCC1	62.8% (inactive)
O=C(c1ccc(-c2ccccc2)cc1)c1ccc([N+](=O)[O-])cc1	97.5% (inactive)
O=C1Nc2ccccc2/C1=C\c1nc(-c2ccccc2F)n2ccccc12	-16.2% (active)
O=C(OCc1ccc2cccc(O)c2n1)N1CCN(C(=O)c2cc3cc(F)ccc3[nH]2)CC1	-100% (active)
O=C(NNc1nccc(Nc2ccc(S(=O)(=O)Nc3ccncc3)cc2)n1)c1ccccc1	93.9% (inactive)

test system: TK-10 renal; assay: as above; settings: 10 µM unless noted

SMILES	growth
CC(=O)OC[C@]12CCC(C)(C)C[C@H]1[C@@]1(O)[C@H](O)C[C@@H]3[C@@]4(C)CCCNC(C)(C)[C@@H]4CC[C@@]3(C)[C@]1(C)CC2	103% (inactive)
COC(C(=O)[C@@H](O)[C@@H](C)O)[C@@H]1Cc2cc3cc(O[C@H]4C[C@@H](O[C@H]5C[C@@H](O)[C@H](O)C(C)O5)[C@H](O)C(C)O4)cc(O)c3c(O)c2C(=O)[C@H]1O[C@H]1C[C@@H](O[C@H]2C[C@@H](O[C@H]3C[C@@H](OC)[C@H](O)C(C)O3)[C@@H](O)C(C)O2)[C@H](O)C(C)O1 (some centres not stated)	59.5% (inactive)
O=C1CNC(c2ccccc2)C(c2ccccc2)N1 (configuration not stated)	103% (inactive)
CCc1n(Cc2ccc3ccccc3c2)cc[n+]1Cc1ccc2ccccc2c1	-10.3% (active)
O=C(/C=C/c1ccc(Cl)cc1)c1cccc(Nc2nc(Nc3ccccc3)nc(Nc3ccccc3)n2)c1	92.6% (inactive)
C=C1C(=O)O[C@H]2[C@H]1CC/C(COC(=O)NCc1cc[nH]c1)=C\CC[C@@]1(C)O[C@@H]21	44.1% (inactive)
CN1CCN(C(=O)c2ccc(NC(=O)Nc3ccc(-c4nc(N5CCOCC5)c5cccn5n4)cc3)cc2)CC1	-23.5% (active)
O=C1c2cccnc2C(=O)c2c1c(C(=O)NCCn1ccnc1)c1ccccn21	116% (inactive)
Cc1nn(-c2ccccc2)c(Oc2ccccn2)c1-c1nc2ccccc2s1	103% (inactive)
CCN(CC)c1nc(SCc2ccccc2Cl)ncc1C	117% (inactive)
COc1cc(-c2nc3cc(Cl)c(Cl)cc3[nH]2)ccc1OCC(=O)N=Nc1c(O)[nH]c2ccc([N+](=O)[O-])cc12	124% (inactive)
Brc1c2c(c(Br)c3ccccc13)CCCC2	99.2% (inactive)
CC1(C)CC2=C3C=C[C@@H]4[C@@]5(C)CCC(=O)C(C)(C)[C@@H]5CC[C@@]4(C)[C@]3(C)CC[C@@]2(C(=O)O)CC1=O	61.2% (inactive)
O=S(=O)(NCCNc1nccc(-c2c(-c3cccc(F)c3)nc3occn23)n1)c1ccc(Br)cc1	103% (inactive)
COc1ccc(-c2cc(-c3ccc(Cl)cc3)c(C#N)c(=O)n2CCCCC(=O)Nc2ccccc2N)cc1	102% (inactive)
COc1ccc2c3c([nH]c2c1)C(=O)c1nc(C)ccc1C3=O	109% (inactive)
Cc1c(-n2nnc(-c3nc4ccccc4s3)c2N)c(=O)n(-c2ccccc2)n1C	109% (inactive)
COc1ccc(/C=C2\COc3ccc(O)c(O)c3C2=O)cc1	7.43% (active)
O=C1c2cccnc2C(=O)c2c1c(C(=O)NCCCN1CCCCC1)c1ccccn21	-1.12% (active)
Cc1ccc(CNc2ccc(Cl)cc2NCc2ccc(C)c(O)c2)cc1O	52.3% (inactive)

SMILES	growth
Cc1ccc(Sc2nnc(/N=C3\C(=O)Nc4ccccc43)s2)cc1	104% (inactive)
O=C(Cn1cc(CN2CCCCCC2)nn1)Nc1ccc2c(ccn2Cc2ccccc2)c1	92.2% (inactive)
Cc1noc(C)c1C(=O)OCc1coc2ccccc2c1=O	71.4% (inactive)
S=C1CCSC(=S)N1CCCN1C(=S)CCSC1=S	66% (inactive)
Oc1ccc(CCn2c(O)c(/C=C3\CN=c4ccccc4=N3)sc2=S)cc1	30.8% (inactive)
COc1ccc(-c2nnc3n(C)c(=O)c4ccccc4n23)cc1N	45.3% (inactive)
Cn1cccc1C(=O)C1C(c2cccc([N+](=O)[O-])c2)C2C3CCCCC3CN2C12C(=O)Nc1ccc(Cl)cc12 (configuration not stated)	103% (inactive)
CCOC(=O)C#Cc1c(C(=O)OCC)nnn1[C@@H]1O[C@H](CO)[C@H]2OC3(CCCCC3)O[C@H]21	-3.79% (active)
O=[N+]([O-])c1ccc(N/N=C(/C(=N/Nc2ccc([N+](=O)[O-])cc2)c2ccccc2)c2ccccc2)cc1	94.4% (inactive)
N#Cc1c(-c2ccccc2)cc(-c2ccccc2)n(CCCCCC(=O)Nc2ccccc2N)c1=O	72.8% (inactive)
CC1(c2ccccc2O)NN=C(/N=C/c2cccc([N+](=O)[O-])c2)N1C(Cc1c[nH]c2ccccc12)C(=O)O (configuration not stated)	141% (inactive)
O=C(OCc1ccc2c(Cl)cc(Cl)c(O)c2n1)n1cncn1	61.7% (inactive)
Clc1ccc(CNc2c3ccccc3nc3ccccc23)cc1	49.7% (inactive)
CCSc1nc(NC)c2cc(-c3ccc(C(F)(F)F)cc3)ccc2n1	121% (inactive)
CCCCCCCCCCCCCCCCCCOc1ccccc1CC(=O)OCC[N+]1(C)CCCC1	45.2% (inactive)
O=C(c1ccc(-c2ccccc2)cc1)c1ccc([N+](=O)[O-])cc1	124% (inactive)
O=C1Nc2ccccc2/C1=C\c1nc(-c2ccccc2F)n2ccccc12	-6.87% (active)
O=C(OCc1ccc2cccc(O)c2n1)N1CCN(C(=O)c2cc3cc(F)ccc3[nH]2)CC1	-97.1% (active)
O=C(NNc1nccc(Nc2ccc(S(=O)(=O)Nc3ccncc3)cc2)n1)c1ccccc1	95.3% (inactive)
